Experimental data as given in PubChem BioAssay AID374 (University of Pittsburgh Molecular Library Screening Center, 2006).
In all, about 65,000 compounds went through this assay and about 100 (0.15%) were called active. The list comes from a sample in which actives are over-represented; it also holds similar structures and randomly drawn compounds. Unmarked numbers belong to inactive results.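 Rule for the calls: active = inhibition above about 50% (limit read from the data); inconclusive = inhibition over screen mean plus 3 SD, below that limit; inactive = the rest.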

Molecular target: Dual specificity protein phosphatase 1 (Homo sapiens) (UniProt P28562)
Sequence (P28562 whole entry, looked up): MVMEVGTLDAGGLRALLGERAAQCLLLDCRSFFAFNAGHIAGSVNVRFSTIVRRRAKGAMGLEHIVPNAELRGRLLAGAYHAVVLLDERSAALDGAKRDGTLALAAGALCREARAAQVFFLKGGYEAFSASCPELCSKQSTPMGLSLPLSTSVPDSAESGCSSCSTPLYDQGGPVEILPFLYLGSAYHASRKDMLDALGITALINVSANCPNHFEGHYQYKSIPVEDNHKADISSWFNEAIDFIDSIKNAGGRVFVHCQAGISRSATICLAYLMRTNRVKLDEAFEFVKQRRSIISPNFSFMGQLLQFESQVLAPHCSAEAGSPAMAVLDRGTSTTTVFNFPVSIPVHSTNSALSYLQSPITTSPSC
Test: MKP-1 phosphatase inhibitors, primary screen, biochemical, in vitro (AID 374);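 note: 0% = DMSO max control wells and 100% = wells with enzyme stopped by NaOH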
Details: recombinant MKP-1, OMFP hydrolysis fluorescence; stronger effect = higher value;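 compounds tested at a single concentration somewhere between 10 and 100 µM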

Compared with Cc1cccc(N2C(=O)SC(N(CC(=O)O)c3cccc(C)c3)C2=O)c1 (centres undefined), Cc1cc(N2C(=O)c3ccc(C(=O)NCc4ccccc4)cc3C2=O)no1 is lower in inhibition: 11.8% for the first, 6.5% for the second.

First: COc1ccc(C(=O)N(Cc2ccc(N(C)C)cc2)C2CCS(=O)(=O)C2)cc1 (centres undefined)
Second: COc1cccc(C2/C(=C(/O)c3ccc(F)cc3)C(=O)C(=O)N2CCN(C)C)c1 (centres undefined)
The inhibition of the first is lower: 0.01% for the first, 3.73% for the second.

Compared with Cc1nc2sc(C(c3ccco3)N3CCC4(CC3)OCCO4)c(O)n2n1 (centres undefined), Cc1cccc(N2CCN(C(c3ccccc3)c3nnnn3CC3CCCO3)CC2)c1C (centres undefined) is higher in inhibition: 4.37% for the first, 20.8% for the second.

Compared with COc1ccc2c(CC(=O)Nc3nnc(C4CC4)s3)coc2c1, COc1ccc(-n2c(SCC(=O)NCc3cccs3)nnc2-c2ccoc2C)cc1 is lower in inhibition: 11.4% for the first, -10% for the second.

Going from CCCCCCn1c(CN2CCCCC2)nc2c1c(=O)n(C)c(=O)n2C to C=C(C)Cn1c(N2CCCC2)nc2c1c(=O)[nH]c(=O)n2C, the inhibition rises from 3.15% to 4.46%.

First: CNC(=O)Nc1cc(C(C)(C)C)no1
Second: Cn1c(CNC(=O)C(C)(C)C)nc2ccccc21
The inhibition of the first is lower: -18.9% for the first, 4.69% for the second.

First: CCN(CC(=O)NC(C)C)C(=O)CCNC(=O)c1ccc(Cl)cc1
Second: Cc1ccc(C(=O)NCCNS(=O)(=O)c2ccccc2)cc1
The inhibition of the first is higher: 24.3% for the first, 9.54% for the second.

First: CN1C(=O)c2ccc(NC(=O)C3CCCCC3)cc2C1=O
Second: O=C(Nc1c(Cl)cccc1Cl)C1CCC1
The inhibition of the first is higher: 16.2% for the first, -12.7% for the second.

Compared with CC1(C)CC(=O)C=C(NCCCN2CCCC2=O)C1, COc1cccc(CN2C(=O)CCC2(C)C(=O)NC2CCCCCC2)c1 (centres undefined) is higher in inhibition: -21.7% for the first, 10.3% for the second.

Compared with CCOc1ccccc1C1CC(c2ccccc2)Nc2nc(N)nn21 (centres undefined), CCCc1nc(-c2ccccc2O)n(-c2ccccc2)n1 is lower in inhibition: 5.12% for the first, -14.3% for the second.

First: CSC1=N/C(=C\C=C\c2cccs2)C(=O)S1
Second: CC1Cn2c(nnc2-c2cccs2)S1 (centres undefined)
The inhibition of the first is higher: -1.19% for the first, -6.93% for the second.

Compared with Fc1ccc(OCc2nn3c(Cn4nnc5ccccc54)nnc3s2)cc1, O=c1c2ccccc2nc(CSc2nnnn2-c2ccccc2)n1-c1ccccc1 is lower in inhibition: 17.2% for the first, 11.8% for the second.

First: COc1cccc2cc(C(=O)N(C)C)c(=O)oc12
Second: COc1ccc(F)cc1S(=O)(=O)Nc1ccc2c(c1)OCO2
The inhibition of the first is lower: -3.65% for the first, 12.4% for the second.

Going from CCCCOC(=O)c1[nH]c(C)c(C(=O)OC)c1C to COCCOC(=O)C1=C(C)NC(=O)NC1c1ccc(Cl)cc1 (centres undefined), the inhibition rises from -26.1% to 5.89%.

Compared with Cc1n[nH]c(C)c1S(=O)(=O)N1CCCC(C(=O)NCC2COc3ccccc3O2)C1 (centres undefined), CC(C)CNC(=O)C1CCCN(S(=O)(=O)c2ccc(-n3cnnn3)cc2)C1 (centres undefined) is higher in inhibition: 2.75% for the first, 10.4% for the second.

Going from CCS(=O)(=O)N1CCN(C(=O)c2cccs2)CC1 to CC(=O)N1CCN(c2cccc(C)c2C)CC1, the inhibition rises from 0.17% to 9.16%.

Going from Cc1nn(-c2ccccc2)c2c1C(=O)NC(=O)C(C)(C)C2 to Cc1nc2nc3c(cn2n1)C(=O)CC(c1ccccc1)C3 (centres undefined), the inhibition rises from -21.3% to -8.11%.

Going from Cc1cccc(N)c1SC1CCCCC1O (centres undefined) to Cc1ccc(C(=O)Nc2ccccc2C(=O)NC2CCCCC2)cc1S(=O)(=O)N1CCOCC1, the inhibition rises from -21.7% to 15.1%.

First: COc1ccccc1Oc1ccc(S(=O)(=O)Nc2cccnc2)cc1
Second: COc1ccccc1-n1cnc2cc(NS(=O)(=O)c3ccccc3)ccc21
The inhibition of the first is higher: -6.18% for the first, -7.71% for the second.

First: CCN(CC)P(=O)(C(NC(=O)OC)C(F)(F)C(F)(F)C(F)(F)C(F)F)N(CC)CC (centres undefined)
Second: CCC(C(=O)Nc1ncccn1)(C(F)(F)F)C(F)(F)F
The inhibition of the first is higher: 32.7% for the first, -11.8% for the second.

Compared with CCO/C([O-])=N/c1c[n+](N2CCOCC2)no1, CSC1=NCCN1C(=O)c1ccc(S(=O)(=O)N2CCOCC2)cc1 is higher in inhibition: -14.5% for the first, -8.44% for the second.

Compared with COc1ccc(OC)c2sc(NC(=O)C3COc4ccccc4O3)nc12 (centres undefined), COC(=O)c1ccc(C2C3=C(Nc4nnnn42)c2ccccc2OC3)cc1 (centres undefined) is lower in inhibition: 10.2% for the first, -1.69% for the second.

Going from COc1ccc(-c2nnc(SCC(=O)c3ccco3)n2-c2ccccc2)cc1 to Cc1nnc(SCC(=O)N2CCc3ccccc32)n1-c1ccccc1, the inhibition rises from 1.42% to 17.3%.

Compared with CCCOc1cccc(C(=O)Nc2nnn(CCC)n2)c1, CCCCOc1ccc(C(=O)NCc2ccco2)cc1 is higher in inhibition: -1.6% for the first, -0.67% for the second.

First: CC(=O)N(CN1C(=O)C2CC=CCC2C1=O)c1cccc(Cl)c1 (centres undefined)
Second: COc1cccc(N2CCN(C3CC(=O)N(c4ccc(Cl)cc4)C3=O)CC2)c1 (centres undefined)
The inhibition of the first is lower: 4.23% for the first, 9.47% for the second.

First: Cc1nc2ccccc2cc1O
Second: CN1c2ccccc2-c2nc3ccccc3n2C1c1ccco1 (centres undefined)
The inhibition of the first is higher: -1.94% for the first, -25.5% for the second.

First: COc1ccc(CCN2CNc3c(c(=O)n(C)c(=O)n3C)C2)cc1OC
Second: Cn1c(=O)c2c(nc(OCc3cccnc3)n2Cc2ccccc2)n(C)c1=O
The inhibition of the first is higher: -8.44% for the first, -22.4% for the second.

First: CCOC(=O)Cn1c(=O)oc2cc(S(=O)(=O)NCC3CCCO3)ccc21 (centres undefined)
Second: CC(C)C(C(=O)NC1CCCCC1)N(CC1CCCO1)C(=O)CNS(=O)(=O)c1ccc(F)cc1 (centres undefined)
The inhibition of the first is lower: -10.8% for the first, 42% for the second.

First: COC(=O)C1C(=O)CC(C)(O)C(C(=O)OC)C1c1ccc2c(c1)OCO2 (centres undefined)
Second: CNC(=O)C1CC(=O)N(Cc2ccc3c(c2)OCO3)C(=Nc2ccc(F)cc2)S1 (centres undefined)
The inhibition of the first is lower: 4.11% for the first, 4.87% for the second.

First: Cc1ccc2nc(NCCCNC(=O)c3cnccn3)c(C#N)cc2c1
Second: Cn1c(SCc2c(F)cccc2Cl)nnc1-c1cnccn1
The inhibition of the first is higher: 16.8% for the first, 4.26% for the second.

Going from CCN(CCCNC(=O)C1CCN(S(=O)(=O)c2cnc[nH]2)CC1)c1ccccc1 to CCOC(=O)N1CCN(C(=O)CN(c2ccc(C)c(C)c2)S(=O)(=O)c2ccccc2)CC1, the inhibition rises from -3.93% to 12.6%.

First: CC(CCc1ccccc1)NC(=O)c1ccc(Br)o1 (centres undefined)
Second: OC(COc1ccccc1)Cn1cc(Br)cn1 (centres undefined)
The inhibition of the first is higher: 9.59% for the first, -0.2% for the second.

Compared with COc1ccc(OCC(=O)N2CCN(C(=O)COc3ccccc3)CC2)cc1, CCOC(=O)N1CCN(C(=O)c2ccc3nc4cc(Cl)ccc4c(=O)n3c2)CC1 is lower in inhibition: 3.4% for the first, -0.24% for the second.

Compared with CCOC(=O)C1CCCN(C(=O)c2cncc(Br)c2)C1 (centres undefined), CCOC(=O)C1C(=O)OC2(CCCC2)C1C(=O)OCC (centres undefined) is higher in inhibition: -1.24% for the first, 0.52% for the second.

First: COc1cccc(N2C(=O)C3CCCN3C2c2ccc(F)cc2)c1 (centres undefined)
Second: COCCCn1c(CCC(=O)O)ccc1-c1ccc(F)cc1
The inhibition of the first is lower: 7.6% for the first, 33.1% for the second.

First: CCCNc1ncnc2sc(C)c(C)c12
Second: Cc1oc2nc(SCC(=O)NCc3cccnc3)nc(N)c2c1C
The inhibition of the first is lower: 6.02% for the first, 32.5% for the second.

First: CCOC(=O)N1CCN(Cc2oc(CO)cc(=O)c2O)CC1
Second: O=C(Oc1ccc2c(c1)CCC2)N1CCOCC1
The inhibition of the first is higher: 30.4% for the first, -9.77% for the second.

First: Cn1c(C(=O)NCCN2CCc3ccccc3C2)cc2c(=O)[nH]c3ccccc3c21
Second: C=CCn1c(=O)c2ccccc2n2c(SCC(=O)N3CCCc4ccccc43)nnc12
The inhibition of the first is higher: 31% for the first, 12.1% for the second.

Going from Cc1ccc(-c2noc(CSc3nnnn3-c3ccccc3)n2)cc1 to Cn1c(SCC(=O)Nc2cccc(O)c2)nnc1-c1ccc(S(=O)(=O)N2CCOCC2)cc1, the inhibition falls from 0.15% to -24.3%.

First: CCOCCCNC(=O)c1c[nH]c2cc(C)ccc2c1=O
Second: COCCCNC(=O)CCc1nc2cccnc2n1Cc1ccc(OC)cc1
The inhibition of the first is higher: 7.4% for the first, 2.57% for the second.

First: COc1ccc(NC(=O)c2c(SC)nsc2SC)cc1
Second: COC(=O)[C@H](CCSC)NC(=O)Nc1ccc(OC)cc1
The inhibition of the first is higher: 0.33% for the first, -29.3% for the second.

Going from CC(=O)Nc1ccc(S(=O)(=O)Nc2nc3n(n2)C(c2ccccc2)CC(=O)N3)cc1 (centres undefined) to COc1ccc(S(=O)(=O)Nc2ccc(S(=O)(=O)N3CCCCC3)cc2)cc1OC, the inhibition falls from -6% to -11.3%.

Going from CC(C)COC(=O)c1ccc(NC(=O)C2C3C=CC(C3)C2C(=O)O)cc1 (centres undefined) to C[C@H](NC(=O)OC(C)(C)C)c1nnc(SCC(=O)Nc2ccc(Br)cc2)o1, the inhibition falls from 23.6% to 13%.

First: O=S(=O)(c1cccs1)N1CCc2ccccc2C1
Second: Cc1nc(-c2ccc(NC(=O)c3cccs3)cc2)cs1
The inhibition of the first is higher: 1.16% for the first, -3.52% for the second.

Going from CCSC(C)CC1C/C(=N/O)c2c(C)noc2C1 (centres undefined) to CCc1ccccc1NC(=O)CSc1nnc([C@@H](NC(=O)OC(C)(C)C)C(C)CC)o1 (some centres undefined), the inhibition rises from 12.5% to 27.6%.

Going from O=C(NC(=O)c1ccc(Cl)c(Cl)c1)OC1CCS(=O)(=O)C1 (centres undefined) to CC(C)(C)n1nc2c(c1NC(=O)c1ccc(S(=O)(=O)N3CCCC3)cc1)CS(=O)C2 (centres undefined), the inhibition rises from 0.18% to 1.54%.

Compared with N#Cc1nc(Cc2cccc3ccccc23)oc1NCc1ccc2c(c1)OCO2, CCN(CC)S(=O)(=O)c1cccc(C(=O)Nc2cc(C)nn2-c2nc(C)cc(C)n2)c1 is lower in inhibition: -0.11% for the first, -26.4% for the second.

First: O=C(O)c1ccc(COCC(F)(F)F)cc1
Second: Cc1c(C)c2cc3c4c(oc3c(C)c2oc1=O)CCCC4
The inhibition of the first is lower: 5.73% for the first, 10% for the second.

In the case of Cc1cccc(N2CCN(C(=O)c3cc4c(=O)[nH]c5ccccc5c4n3C)CC2)c1C, the inhibition is reported as 50.9% (active).
For Cc1ccc(Nc2nc(CSc3nnnn3-c3ccccc3)cc(=O)[nH]2)cc1, the inhibition was 53.9% (active).
For O=C(CSc1nc2[nH]ncc2c(=O)n1-c1ccccc1)N1CCCc2ccccc21, the inhibition was 50.2% (active).
